Consider 20 compounds from PubChem BioAssay.

SMILES strings stand for the structures. Values without a mark were called inactive. For some of these results: Results with a measured potency or affinity are listed apart. The source made the active and inactive calls. Unless noted, the rule behind the calls is not given here.

A short description of assay [1]: antimalarial activity against Dd2 strain (AID 2302;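 active = growth inhibition above 50% at the single 2 µM test dose, taken to imply half-maximal potency below 2 µM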;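 note: 0% = DMSO untreated growth and 100% = chloroquine plus artemisinin killed control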). Particulars: P. falciparum Dd2 in RBCs, LDH growth readout, 72 h; at 2 µM; stronger effect = higher value.
Assay [2] can be described thus: HepG2 cytotoxicity, primary screen, cytotoxicity control for P. falciparum antimalarial project, cell-based, ATP luminescence (AID 2303;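 active = inhibition above 50%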;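 note: 0% = DMSO wells and 100% = digitonin-killed cells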). Particulars: HepG2 viability, 24-48 h, at 10 µM, stronger effect = higher value.
Assay [3] deals with L-lactate dehydrogenase (Plasmodium falciparum (isolate CDC / Honduras)) (UniProt Q27743). Nature of the assay: PfLDH activity inhibition – cell lysate, 3D7 strain, counter-screen for P. falciparum growth inhibition project (AID 2304).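 Note: 0% = vehicle and 100% = reference inhibitor.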 Particulars: P. falciparum 3D7 crude extract, LDH APAD/NBT absorbance; at 2 µM; stronger effect = higher value. On the technique in general: A counterscreen serves to expose hits that act by an unwanted route or on another target.
L-lactate dehydrogenase (Plasmodium falciparum (isolate CDC / Honduras)), sequence (Q27743 whole entry, looked up): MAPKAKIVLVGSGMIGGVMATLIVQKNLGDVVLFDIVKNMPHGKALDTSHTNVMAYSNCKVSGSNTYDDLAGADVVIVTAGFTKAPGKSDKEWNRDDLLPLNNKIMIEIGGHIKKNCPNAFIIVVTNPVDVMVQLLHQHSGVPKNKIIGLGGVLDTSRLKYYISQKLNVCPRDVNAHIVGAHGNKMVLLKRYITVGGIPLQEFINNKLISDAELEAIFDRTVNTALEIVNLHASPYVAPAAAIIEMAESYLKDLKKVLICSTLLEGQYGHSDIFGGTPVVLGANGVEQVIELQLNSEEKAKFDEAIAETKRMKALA

Assay [4] in a line: inhibition of 3D7 malaria parasite growth – strain 3D7 (AID 2306).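 Note: 0% = DMSO wells and 100% = chloroquine plus artemisinin control wells.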 Particulars: P. falciparum 3D7 erythrocytic growth, LDH absorbance, 72 h; at 2 µM; stronger effect = higher value.
Assay [5] deals with Calcium-dependent protein kinase 1 (Plasmodium falciparum (isolate 3D7)) (UniProt P62344). Put plainly: PfCDPK1 kinase inhibitors, biochemical, TCAMS library (AID 1159585; cut-off not given, nearly all actives have IC50 up to about 0.98 µM;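 note: inhibitors leave more ATP so luminescence rises with inhibition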). The settings on record: recombinant PfCDPK1, Kinase-Glo ATP depletion luminescence.
Calcium-dependent protein kinase 1 (Plasmodium falciparum (isolate 3D7)), sequence (P62344 whole entry, looked up): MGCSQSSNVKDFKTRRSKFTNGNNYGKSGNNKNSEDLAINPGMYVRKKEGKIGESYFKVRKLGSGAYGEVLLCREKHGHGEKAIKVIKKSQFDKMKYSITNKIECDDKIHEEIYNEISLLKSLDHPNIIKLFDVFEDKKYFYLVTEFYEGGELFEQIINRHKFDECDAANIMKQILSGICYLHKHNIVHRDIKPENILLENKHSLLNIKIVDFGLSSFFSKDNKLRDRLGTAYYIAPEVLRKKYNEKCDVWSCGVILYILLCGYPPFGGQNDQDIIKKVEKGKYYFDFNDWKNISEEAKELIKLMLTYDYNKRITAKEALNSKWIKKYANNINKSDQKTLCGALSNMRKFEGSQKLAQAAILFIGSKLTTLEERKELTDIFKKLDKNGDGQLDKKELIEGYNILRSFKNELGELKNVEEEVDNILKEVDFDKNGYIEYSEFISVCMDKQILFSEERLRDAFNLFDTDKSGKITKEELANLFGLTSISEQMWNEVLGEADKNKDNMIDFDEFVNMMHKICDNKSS
Assay [6] has as its target Plasmodium falciparum protein kinase 6 (PK6, PF3D7_1337100) (UniProt Q8IDW1). Put plainly: PfPK6 kinase inhibitors, biochemical, TCAMS library (AID 1159586). The settings on record: recombinant PfPK6, Kinase-Glo ATP depletion luminescence.
Assay [7] deals with Protein kinase 7 (PK7), Plasmodium falciparum 3D7 (PF3D7_0213400) (UniProt Q7YTF7). Put plainly: inhibition of Plasmodium PK7 catalytic activity – biochemical, TCAMS antimalarial set, Kinase-Glo luminescence (AID 1159587). Particulars: recombinant PfPK7, Kinase-Glo ATP depletion luminescence.
Protein kinase 7 (PK7), Plasmodium falciparum 3D7 (PF3D7_0213400), sequence (Q7YTF7 1-343): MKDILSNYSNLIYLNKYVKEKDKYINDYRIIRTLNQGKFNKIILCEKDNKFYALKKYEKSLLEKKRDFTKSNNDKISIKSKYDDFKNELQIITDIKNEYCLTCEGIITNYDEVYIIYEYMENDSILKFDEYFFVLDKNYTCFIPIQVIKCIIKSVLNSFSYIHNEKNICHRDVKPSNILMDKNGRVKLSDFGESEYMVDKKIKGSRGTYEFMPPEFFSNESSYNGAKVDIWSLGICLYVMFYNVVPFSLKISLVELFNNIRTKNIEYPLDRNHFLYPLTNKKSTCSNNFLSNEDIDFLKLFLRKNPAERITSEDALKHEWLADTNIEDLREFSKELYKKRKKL
For assay [8], the target named is Calcium-dependent protein kinase 4 (Plasmodium falciparum (isolate 3D7)) (UniProt Q8IBS5). Nature of the assay: PfCDPK4 kinase inhibitors, biochemical, TCAMS library (AID 1159588; cut-off not given, nearly all actives have IC50 up to about 0.91 µM). The settings on record: recombinant PfCDPK4, Kinase-Glo ATP depletion luminescence. A general note: Kinase-Glo measures the ATP left after a reaction by luminescence.
Calcium-dependent protein kinase 4 (Plasmodium falciparum (isolate 3D7)), sequence (Q8IBS5 whole entry, looked up): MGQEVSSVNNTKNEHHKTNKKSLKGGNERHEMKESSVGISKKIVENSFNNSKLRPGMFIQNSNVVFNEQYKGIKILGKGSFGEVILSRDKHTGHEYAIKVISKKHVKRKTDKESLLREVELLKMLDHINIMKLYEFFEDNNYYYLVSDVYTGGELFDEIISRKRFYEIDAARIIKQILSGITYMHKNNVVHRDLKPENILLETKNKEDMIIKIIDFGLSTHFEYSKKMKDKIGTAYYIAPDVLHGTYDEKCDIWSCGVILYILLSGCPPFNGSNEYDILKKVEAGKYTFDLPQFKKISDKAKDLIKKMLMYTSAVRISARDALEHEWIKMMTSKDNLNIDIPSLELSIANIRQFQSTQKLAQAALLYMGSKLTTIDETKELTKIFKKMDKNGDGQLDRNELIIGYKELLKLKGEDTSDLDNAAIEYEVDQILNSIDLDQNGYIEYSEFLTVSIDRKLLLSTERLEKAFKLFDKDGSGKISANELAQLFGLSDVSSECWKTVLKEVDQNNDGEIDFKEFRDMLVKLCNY

Plasmodium falciparum protein kinase 6 (PK6, PF3D7_1337100), sequence (Q8IDW1 1-305): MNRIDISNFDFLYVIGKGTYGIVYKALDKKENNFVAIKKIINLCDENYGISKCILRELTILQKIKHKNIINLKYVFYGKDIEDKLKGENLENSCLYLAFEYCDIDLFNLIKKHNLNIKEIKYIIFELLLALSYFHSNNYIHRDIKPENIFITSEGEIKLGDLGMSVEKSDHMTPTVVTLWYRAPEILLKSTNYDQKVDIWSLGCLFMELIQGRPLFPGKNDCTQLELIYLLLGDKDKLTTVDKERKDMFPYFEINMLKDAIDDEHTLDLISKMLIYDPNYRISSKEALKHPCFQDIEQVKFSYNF

Turning to `COc1c(O)cc2oc(-c3ccc(O)cc3)cc(=O)c2c1O`, the growth inhibition in assay [1] is 0%; in assay [4], 96% (active). Also, the inhibition (usually the drop in the measured response relative to a control, in per cent) in assay [2] is 6%; in assay [3], -1%. Also, the outcome in assay [5], in assay [6], in assay [7] and in assay [8] was inactive.
Regarding `CCOc1cc(C(=O)NC2CC(C)(C)NC(C)(C)C2)ccc1-c1nc2ccc(Cl)cc2[nH]1`, the values for the growth inhibition in assay [1] and in assay [4] were 64% (active) and 100% (active), respectively. The figures for the inhibition in assay [2] and in assay [3] were 46% and 4%, respectively. The result in assay [5], in assay [6], in assay [7] and in assay [8] was inactive.
As for `Cc1cc(=O)c(-c2ccc(Oc3cccc(OC(F)(F)F)c3)cc2)c(C)[nH]1`, the growth inhibition in assay [1] is 96% (active); in assay [4], 97% (active). The inhibition in assay [2] is 13%; in assay [3] it was -5%. Besides, the outcome in assay [5], in assay [6], in assay [7] and in assay [8] was inactive.
In the case of `CCOc1cc(C(=O)N[C@@H](Cc2ccccc2)[C@H](O)CNCc2cc(OC)cc(OC)c2)cc(N2CCCCS2(=O)=O)c1`, the growth inhibition in assay [1] is 98% (active); in assay [4] it was 100% (active). The results for the inhibition in assay [2] and in assay [3] were -2% and 5%, respectively. The result in assay [5], in assay [6], in assay [7] and in assay [8] was inactive.
As to `Cc1cc(C(=O)NCc2ccc(-c3c(C)noc3C)cc2)n(-c2ccc(Cl)cc2)n1`, the growth inhibition is 98% (active) in assay [1] and 100% (active) in assay [4]. Besides, the inhibition was -1% in assay [2] and 3% in assay [3]. Also, the outcome in assay [5], in assay [6], in assay [7] and in assay [8] was inactive.
Turning to `CCOc1ccc(N2C(N)=NC(N)=NC2(C)C)cc1`, the growth inhibition in assay [1] was -2%; in assay [4], 95% (active). Besides, the inhibition in assay [2] is 10%; in assay [3], 0%. Moreover, the result in assay [5], in assay [6], in assay [7] and in assay [8] was inactive.
In the case of `Cc1[nH]c(C)c(-c2ccc(-c3ccccc3Cl)nc2)c(=O)c1Cl`, the growth inhibition in assay [1] is 97% (active); in assay [4], 98% (active). Further, the inhibition was -1% in assay [2] and -5% in assay [3]. Moreover, the outcome in assay [5], in assay [6], in assay [7] and in assay [8] was inactive.
For `O=[N+]([O-])c1ccc(C2=NN(S(=O)(=O)c3c(Cl)cc(Cl)cc3Cl)CCCC2)cc1`, the growth inhibition in assay [1] was 98% (active); in assay [4], 99% (active). For the same compound, the inhibition is 5% in assay [2] and 0% in assay [3]. For the same compound, the outcome in assay [5], in assay [6], in assay [7] and in assay [8] was inactive.
Take `CC(C)(C)c1cc(C(=O)N2CCC(c3ccccn3)CC2)n(Cc2ccccc2)n1`: the values for the growth inhibition in assay [1] and in assay [4] were 90% (active) and 96% (active), respectively. Further, the figures for the inhibition in assay [2] and in assay [3] were 3% and -3%, respectively. The result in assay [5], in assay [6], in assay [7] and in assay [8] was inactive.
`OC(CNCc1ccccc1OCc1ccccc1)c1cccc(Cl)c1` (stereo not given): the growth inhibition in assay [1] and in assay [4] was 100% (active) throughout. Further, the inhibition in assay [2] was -6%; in assay [3] it was 7%. Further, the result in assay [5], in assay [6], in assay [7] and in assay [8] was inactive.
Turning to `Cc1[nH]c(C)c(-c2ccc(OCCOc3ccc(C(F)(F)F)cn3)cc2)c(=O)c1Br`, the growth inhibition in assay [1] and in assay [4] was 97% (active) throughout. The inhibition in assay [2] is 25%; in assay [3], 3%. Further, the outcome in assay [5], in assay [6], in assay [7] and in assay [8] was inactive.
In the case of `CC(C)(CNCc1cccc(Oc2cccc(C(F)(F)F)c2)c1)c1nc(-c2ccc(Cl)c(O)c2)c(-c2ccnc(N)n2)[nH]1`, the results for the growth inhibition in assay [1] and in assay [4] were 98% (active) and 99% (active), respectively. Also, the inhibition in assay [2] is 23%; in assay [3], 2%. For the same compound, the result in assay [5], in assay [6], in assay [7] and in assay [8] was inactive.
`C#CCCC(=O)Nc1cccc(-c2cccc(-c3nc4ccc(C(F)(F)F)cc4[nH]3)c2)c1`: the growth inhibition in assay [1] was 45%; in assay [4], 90% (active). The inhibition in assay [2] was 14%; in assay [3], -4%. The result in assay [5], in assay [6], in assay [7] and in assay [8] was inactive.
Consider `NC(N)=NC(=O)Nc1cc(F)c(Cl)c(Br)c1`, for which the growth inhibition was 50% (active) in assay [1] and 101% (active) in assay [4]. Besides, the inhibition is -3% in assay [2] and 1% in assay [3]. Also, the outcome in assay [5], in assay [6], in assay [7] and in assay [8] was inactive.
For `FC(F)(F)c1ccccc1OCc1cc(-c2ccncc2)c(COc2ccccc2C(F)(F)F)cc1C1=CCNCC1`, the values for the growth inhibition in assay [1] and in assay [4] were 81% (active) and 98% (active), respectively. Further, the figures for the inhibition in assay [2] and in assay [3] were 31% and -2%, respectively. The outcome in assay [5], in assay [6], in assay [7] and in assay [8] was inactive.
Turning to `CNc1nc(NN=Cc2ccccc2Cl)nc(Nc2cccc(C(F)(F)F)c2)n1`, the growth inhibition is -9% in assay [1] and 84% (active) in assay [4]. The results for the inhibition in assay [2] and in assay [3] were 12% and 0%, respectively. Moreover, the result in assay [5], in assay [6], in assay [7] and in assay [8] was inactive.
`CC[C@H](C)CNC(=O)c1ccnc(-c2ccc(CNCCCc3ccccc3)cc2)c1`: the values for the growth inhibition in assay [1] and in assay [4] were 84% (active) and 101% (active), respectively. In addition, the inhibition in assay [2] was 17%; in assay [3], -4%. The outcome in assay [5], in assay [6], in assay [7] and in assay [8] was inactive.
As to `COc1ccc2nccc([C@@H](O)CN3CCC(NCCOc4ccccc4C#N)CC3)c2c1`, the values for the growth inhibition in assay [1] and in assay [4] were 99% (active) and 101% (active), respectively. The inhibition in assay [2] is 10%; in assay [3] it was 2%. The result in assay [5], in assay [6], in assay [7] and in assay [8] was inactive.
Take `Cc1cc(-c2cccc(CNC3CCN(C)CC3)c2)ccc1S(=O)(=O)NCCN1CCCC1`: the growth inhibition in assay [1] was 0%; in assay [4] it was 100% (active). The inhibition in assay [2] was 18%; in assay [3], 0%. Moreover, the result in assay [5], in assay [6], in assay [7] and in assay [8] was inactive.
For the compound `Cc1ccc(C(=O)Nc2cccc(CN3CCCN(Cc4ccc(O)cc4)CC3)c2)cc1`, the growth inhibition was 5% in assay [1] and 88% (active) in assay [4]. In addition, the inhibition in assay [2] is -4%; in assay [3], -3%. Also, the result in assay [5], in assay [6], in assay [7] and in assay [8] was inactive.
